Experimental data published in PubChem BioAssay (NCATS).
Records with an inconclusive call do not appear. The source made the active and inactive calls. Calls follow the shape of the dose curve; as a rule, active = well fitted cell-killing curve with a large enough effect; inconclusive = small, poorly fitted or top-dose-only effect, or effect the other way; inactive = no such curve, though single readings can be large or run the other way.

Tests used:
[1] = Quantitative High-Throughput drug screen in 47 multiple myeloma cell lines against the NCATS MIPE library collection: MM1R_ATCC cell viability assay (AID 1918981); also: nearly all actives have a fitted effect of over 35% in size; also: potency is read from the fitted curve at half-maximal effect
Outline: (§1)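 Myeloma cells (500/well) treated with MIPE 4.0 compounds for 48 h at 37 °C, 5% CO2. Viability read as ATP via CellTiter-Glo luminescence after 5 min at RT; DMSO-only wells = 100%, media-only = 0% viability.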

[2] = Quantitative High-Throughput drug screen in 47 multiple myeloma cell lines against the NCATS MIPE library collection: KMS28PE_JCRB cell viability assay (AID 1918983); also: nearly all actives have a fitted effect of over 35% in size; also: potency is read from the fitted curve at half-maximal effect
Outline: as §1

[3] = Quantitative High-Throughput drug screen in 47 multiple myeloma cell lines against the NCATS MIPE library collection: KMS34_JCRB cell viability assay (AID 1918985); also: nearly all actives have a fitted effect of over 40% in size; also: potency is read from the fitted curve at half-maximal effect
Outline: as §1

[4] = Quantitative High-Throughput drug screen in 47 multiple myeloma cell lines against the NCATS MIPE library collection: OPM1_PLB cell viability assay (AID 1918989); also: nearly all actives have a fitted effect of over 40% in size; also: potency is read from the fitted curve at half-maximal effect
Outline: as §1

[5] = Quantitative High-Throughput drug screen in 47 multiple myeloma cell lines against the NCATS MIPE library collection: SKMM1_PLB cell viability assay (AID 1919863); settings: SKMM1 myeloma viability, CellTiter-Glo ATP, 48 h; viability: hits give low values; also: nearly all actives have a fitted effect of over 35% in size; also: potency is read from the fitted curve at half-maximal effect; as to viability: series mostly up to about 46 µM
Outline: as §1

[6] = Quantitative High-Throughput drug screen in 47 multiple myeloma cell lines against the NCATS MIPE library collection: U266_ATCC cell viability assay (AID 1919864); also: nearly all actives have a fitted effect of over 35% in size; also: potency is read from the fitted curve at half-maximal effect
Outline: as §1

[7] = Quantitative High-Throughput drug screen in 47 multiple myeloma cell lines against the NCATS MIPE library collection: UTMC2_PLB cell viability assay (AID 1919868); also: nearly all actives have a fitted effect of over 55% in size; also: potency is read from the fitted curve at half-maximal effect
Outline: as §1

[8] = Quantitative High-Throughput drug screen in 47 multiple myeloma cell lines against the NCATS MIPE library collection: PE2_PLB cell viability assay (AID 1919869); also: nearly all actives have a fitted effect of over 35% in size; also: potency is read from the fitted curve at half-maximal effect
Outline: as §1

[9] = Quantitative High-Throughput drug screen in 47 multiple myeloma cell lines against the NCATS MIPE library collection: RPMI8226_ATCC cell viability assay (AID 1919871); also: nearly all actives have a fitted effect of over 30% in size; also: potency is read from the fitted curve at half-maximal effect
Outline: as §1

[10] = Quantitative High-Throughput drug screen in 47 multiple myeloma cell lines against the NCATS MIPE library collection: OPM2_DSMZ cell viability assay (AID 1919872); also: nearly all actives have a fitted effect of over 30% in size; also: potency is read from the fitted curve at half-maximal effect
Outline: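 Luminescent ATP measurement with CellTiter-Glo gives viability, scaled between DMSO-only wells (100%) and media-only wells (0%). Cells, 500 per well, faced library compounds for 48 hours at 37C.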

[11] = Quantitative High-Throughput drug screen in 47 multiple myeloma cell lines against the NCATS MIPE library collection: OCIMY7_PLB cell viability assay (AID 1918987); also: potency is read from the fitted curve at half-maximal effect; nearly all actives have a fitted effect of over 65% in size
Outline: as §1

[12] = Quantitative High-Throughput drug screen in 47 multiple myeloma cell lines against the NCATS MIPE library collection: OCIMY5_PLB cell viability assay (AID 1918988); also: nearly all actives have a fitted effect of over 65% in size; also: potency is read from the fitted curve at half-maximal effect
Outline: as §1

[13] = Quantitative High-Throughput drug screen in 47 multiple myeloma cell lines against the NCATS MIPE library collection: XG1_PLB cell viability assay (AID 1919866); also: nearly all actives have a fitted effect of over 35% in size; also: potency is read from the fitted curve at half-maximal effect
Outline: as §1

[14] = Quantitative High-Throughput drug screen in 47 multiple myeloma cell lines against the NCATS MIPE library collection: VP6_DJ cell viability assay (AID 1919867); also: nearly all actives have a fitted effect of over 40% in size; also: potency is read from the fitted curve at half-maximal effect
Outline: as §1

[15] = Quantitative High-Throughput drug screen in 47 multiple myeloma cell lines against the NCATS MIPE library collection: PCM6_Riken cell viability assay (AID 1919870); also: nearly all actives have a fitted effect of over 30% in size; also: potency is read from the fitted curve at half-maximal effect
Outline: as §1

[16] = Quantitative High-Throughput drug screen in 47 multiple myeloma cell lines against the NCATS MIPE library collection: KMS28BM_JCRB cell viability assay (AID 1919874); also: nearly all actives have a fitted effect of over 35% in size; also: potency is read from the fitted curve at half-maximal effect
Outline: as §1

[17] = Quantitative High-Throughput drug screen in 47 multiple myeloma cell lines against the NCATS MIPE library collection: KMS11_JCRBsus cell viability assay (AID 1919873); also: nearly all actives have a fitted effect of over 50% in size; also: potency is read from the fitted curve at half-maximal effect
Outline: as §1

[18] = Quantitative High-Throughput drug screen in 47 multiple myeloma cell lines against the NCATS MIPE library collection: L363_DSMZ cell viability assay (AID 1918984); also: nearly all actives have a fitted effect of over 40% in size; also: potency is read from the fitted curve at half-maximal effect
Outline: as §1

[19] = Quantitative High-Throughput drug screen in 47 multiple myeloma cell lines against the NCATS MIPE library collection: XG6_PLB cell viability assay (AID 1919865); also: nearly all actives have a fitted effect of over 40% in size; also: potency is read from the fitted curve at half-maximal effect
Outline: as §1

[20] = Quantitative High-Throughput drug screen in 47 multiple myeloma cell lines against the NCATS MIPE library collection: LP1_DSMZ cell viability assay (AID 1918982); also: nearly all actives have a fitted effect of over 35% in size
Outline: as §1

COc1cccc(N(C)C(=S)Oc2ccc3c(c2)CCCC3)n1
active: Potency [9] 18.7 µM
inactive: Potency [1] | Potency [2] | Potency [3] | Potency [4] | viability [5] 139% | Potency [6] | Potency [7] | Potency [8] | Potency [10]

C[C@@H]1C[C@H]2[C@@H]3CCC4=CC(=O)C=C[C@]4(C)[C@@]3(Cl)[C@@H](O)C[C@]2(C)[C@@]1(OC(=O)c1ccco1)C(=O)CCl
active: Potency [1] 16.6 µM | Potency [11] 9.35 µM | Potency [12] 16.6 µM | Potency [4] 10.5 µM | Potency [6] 9.35 µM | Potency [13] 3.72 µM | Potency [14] 2.96 µM | Potency [7] 10.5 µM | Potency [8] 5.9 µM | Potency [15] 2.96 µM | Potency [10] 23.5 µM | Potency [16] 29.6 µM

COC(c1ccccc1)(c1ccccc1)[C@H](Oc1nc(C)cc(C)n1)C(=O)O
inactive: Potency [1] | Potency [2] | Potency [4] | Potency [6] | Potency [13] | Potency [7] | Potency [8] | Potency [9] | Potency [10] | Potency [16]

O=c1oc2c(O)c(O)cc3c(=O)oc4c(O)c(O)cc1c4c23
inactive: Potency [1] | Potency [2] | Potency [4] | Potency [6] | Potency [13] | Potency [8] | Potency [15] | Potency [10]

COc1ccc(-c2ccc3cc(C(=O)O)ccc3c2)cc1C12CC3CC(CC(C3)C1)C2
inactive: Potency [2] | Potency [3] | Potency [12] | viability [5] 119% | Potency [13] | Potency [10] | Potency [17]
active: Potency [1] 7.43 µM | Potency [6] 5.26 µM | Potency [9] 0.833 µM

NC1(c2ccc(-c3nc4ccn5c(=O)[nH]nc5c4cc3-c3ccccc3)cc2)CCC1
active: Potency [1] 5.26 µM | Potency [2] 6.62 µM | Potency [18] 2.64 µM | Potency [4] 3.32 µM | Potency [5] 7.43 µM | Potency [6] 20.9 µM | Potency [19] 20.9 µM | Potency [13] 20.9 µM | Potency [14] 1.87 µM | Potency [7] 1.18 µM | Potency [15] 1.66 µM | Potency [9] 1.05 µM | Potency [17] 5.26 µM | Potency [16] 9.35 µM

CC(C)(C)NC(=O)[C@H]1CC[C@H]2[C@@H]3CC[C@H]4NC(=O)C=C[C@]4(C)[C@H]3CC[C@]12C
inactive: Potency [2] | viability [5] 142% | Potency [9] | Potency [10] | Potency [17] | Potency [16]
active: Potency [1] 1.32 µM | Potency [11] 0.332 µM | Potency [12] 0.59 µM | Potency [4] 2.64 µM | Potency [6] 0.743 µM | Potency [13] 0.235 µM | Potency [14] 0.662 µM | Potency [7] 1.66 µM | Potency [8] 1.32 µM | Potency [15] 0.59 µM

OCc1ccc(-c2nn(Cc3ccccc3)c3ccccc23)o1
active: Potency [1] 8.33 µM | Potency [12] 16.6 µM | Potency [4] 18.7 µM | Potency [5] 5.9 µM | Potency [9] 4.18 µM
inactive: Potency [2] | Potency [18] | Potency [3] | Potency [13] | Potency [8] | Potency [15] | Potency [10] | Potency [16]

C#CCN[C@@H]1CCc2ccccc21
inactive: Potency [1] | Potency [20] | Potency [18] | Potency [4] | Potency [6] | Potency [13] | Potency [8] | Potency [10] | Potency [17] | Potency [16]
active: Potency [9] 9.35 µM

Cc1cccc(N(C)C(=S)Oc2ccc3ccccc3c2)c1
active: Potency [6] 20.9 µM
inactive: Potency [1] | Potency [2] | Potency [4] | viability [5] 112% | Potency [7] | Potency [8] | Potency [10] | Potency [16]

O=C(O)c1cn(C2CC2)c2cc(N3CCNCC3)c(F)cc2c1=O
inactive: Potency [1] | Potency [2] | Potency [3] | Potency [4] | viability [5] 166% | Potency [6] | Potency [13] | Potency [14] | Potency [8] | Potency [15] | Potency [9] | Potency [10] | Potency [17] | Potency [16]

CO[C@@]12[C@H](COC(N)=O)C3=C(C(=O)C(C)=C(N)C3=O)N1C[C@@H]1N[C@@H]12
active: Potency [1] 11.8 µM | Potency [2] 23.5 µM | Potency [3] 26.4 µM | Potency [11] 18.7 µM | Potency [12] 26.4 µM | Potency [4] 26.4 µM | Potency [5] 20.9 µM | Potency [6] 20.9 µM | Potency [13] 20.9 µM | Potency [14] 20.9 µM | Potency [8] 20.9 µM | Potency [15] 20.9 µM | Potency [10] 26.4 µM | Potency [17] 2.96 µM | Potency [16] 6.62 µM

CC(C)C1CCC(C(=O)N[C@H](Cc2ccccc2)C(=O)O)CC1 (stereo partly drawn)
inactive: Potency [1] | Potency [20] | Potency [4] | Potency [19] | Potency [13] | Potency [8] | Potency [15] | Potency [16]
active: Potency [9] 23.5 µM | Potency [10] 0.0093 µM

CCC(=O)O[C@]1(C(=O)CCl)[C@@H](C)C[C@H]2[C@@H]3CCC4=CC(=O)C=C[C@]4(C)[C@@]3(F)[C@@H](O)C[C@@]21C
inactive: Potency [1] | Potency [2] | Potency [4] | viability [5] 109% | Potency [19] | Potency [13] | Potency [8] | Potency [15] | Potency [10] | Potency [16]
active: Potency [18] 0.0093 µM | Potency [12] 1.32 µM | Potency [14] 0.0332 µM | Potency [9] 0.0059 µM

NC(N)=NC(N)=NCCc1ccccc1
active: Potency [1] 16.6 µM | Potency [2] 5.26 µM | Potency [18] 14.8 µM | Potency [3] 1.66 µM | Potency [12] 13.2 µM | Potency [4] 20.9 µM | Potency [13] 7.43 µM | Potency [14] 10.5 µM | Potency [8] 16.6 µM | Potency [9] 20.9 µM | Potency [16] 7.43 µM

COc1ccc(C(=O)CC(=O)c2ccc(C(C)(C)C)cc2)cc1
active: Potency [1] 2.35 µM | Potency [2] 8.33 µM | Potency [18] 6.62 µM | Potency [11] 3.72 µM | Potency [12] 2.64 µM | Potency [4] 7.43 µM | Potency [5] 5.9 µM | Potency [6] 5.26 µM | Potency [19] 0.743 µM | Potency [13] 1.66 µM | Potency [14] 2.64 µM | Potency [7] 3.72 µM | Potency [8] 5.26 µM | Potency [15] 0.935 µM | Potency [16] 7.43 µM
inactive: Potency [17]
